Results on ten compounds are retold here after PubChem BioAssay (EPA / NIEHS).

“And” between values parts separate entries of the source, which are not always exact repeats. Equal values may be shown once. Results filed as inconclusive are left out. Some compounds were tested as several samples or in several runs, with calls that do not always agree. The source made the active and inactive calls. The calls were made as follows, unless noted: active = hit-call score of the fitted dose curve at least 0.9, where 1 is the maximum; inactive = score below 0.9.

A short description of experiment [1]: ATG_NFI_CIS: Attagene CIS-FACTORIAL HepG2 Assay for human Nuclear Factor I (NFI) (AID 2282989). As to conditions: HepG2 cis-regulatory reporter, NFI response element transcription; actives raise or lower the signal. The gist of the method:
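Reporter transcription driven by endogenous transcription factors in HepG2 cells; 24 h treatment. Quantitation by labelled RT-PCR fragments on capillary electrophoresis, gain- or loss-of-signal relative to DMSO.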

Experiment [2] deals with Myc proto-oncogene protein (Homo sapiens) (UniProt P01106). Briefly: ATG_Myc_CIS: Attagene CIS-FACTORIAL HepG2 Assay for human Myelocytomatosis (Myc) Proto-Oncogene Transcription Factor (AID 2282990). As to conditions: HepG2, Attagene cis-reporter transcription factor activity; actives raise or lower the signal. The procedure, abridged:
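Cells of the HepG2 human liver line bear multiple cis-driven reporter transcription units. Reporter mRNA after 24 h exposure is reverse-transcribed, amplified, labelled and resolved by capillary electrophoresis, with gain- or loss-of-signal fitting relative to DMSO.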

Experiment [3] is described as follows: ATG_NF_kB_CIS: Attagene CIS-FACTORIAL HepG2 Assay for human Nuclear Factor Kappa B (NF-kB) (AID 2282991). As to conditions: HepG2 Attagene cis-factorial NF-kB reporter mRNA; actives raise or lower the signal. The procedure, abridged:
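HepG2, transient multi-reporter transfection, cis promoter elements (endogenous TFs). 24 h exposure. Total RNA → RT → PCR → 6-FAM label → HpaI → CE. Gain/loss vs DMSO.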

A short description of experiment [4]: ATG_NRF2_ARE_CIS: Attagene CIS-FACTORIAL HepG2 Assay for human Nuclear Factor Erythroid 2 Related Factor 2 (NFR2) response to Antioxidant Response Elements (ARE) (AID 2282992).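 As to AC50: reporter mRNA level measured by RT-PCR and capillary electrophoresis fluorescence.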 The following applies: HepG2 Attagene ARE/NRF2 reporter, transcription factor activity; actives raise or lower the signal. The procedure, abridged:
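Transient MRTU transfection of HepG2; 24 h compound exposure; TriZol RNA, RT with oligo(dT), PCR, 6-FAM primer extension, HpaI cut, CE. Bidirectional fit vs DMSO.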

A short description of experiment [5]: ATG_Oct_MLP_CIS: Attagene CIS-FACTORIAL HepG2 Assay for human Octamer-Binding Transcription Factor (Oct) (AID 2282993). As to conditions: HepG2 Attagene cis-factorial Oct reporter, mRNA; actives raise or lower the signal. The gist of the method: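 Transfected HepG2 cells, 24 h treatment. Reporter mRNA quantified by RT-PCR–capillary electrophoresis; bidirectional fitting against DMSO.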

For experiment [6], the target named is Cellular tumor antigen p53 (Homo sapiens) (UniProt P04637). Briefly: ATG_p53_CIS: Attagene CIS-FACTORIAL HepG2 Assay for human p53 Transcription Factor (AID 2282994). The following applies: HepG2 p53 cis-element reporter, Attagene mRNA; actives raise or lower the signal. The gist of the method: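 HepG2, transient MRTU transfection (cis promoter elements, endogenous TFs); 24 h dosing; RNA isolation, RT-PCR, 6-FAM primer extension, HpaI digest, CE fluorescence; bidirectional fit vs DMSO.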

Experiment [7] addresses human Peroxisome Proliferator-activated Receptor alpha (PPARa), PPARA (gene 5465) (UniProt Q07869). In words: ATG_PPARa_TRANS: Attagene TRANS-FACTORIAL HepG2 Assay for human Peroxisome Proliferator-activated Receptor alpha (PPARa) (AID 2283001; active = hit-call score of the fitted dose curve at least 0.9, where 1 is the maximum;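 as to AC50: potency for gain of reporter signal over DMSO so agonist or activator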). The gist of the method: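 Reporter transcripts from GAL4-UAS units in transfected HepG2 were quantified 24 h after dosing. Detection used reverse transcription, PCR, fluorescent primer extension and capillary electrophoresis, with DMSO as baseline.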

For experiment [8], the target named is Peroxisome proliferator-activated receptor gamma (Homo sapiens) (UniProt P37231). In words: ATG_PPARg_TRANS: Attagene TRANS-FACTORIAL HepG2 Assay for human Peroxisome Proliferator-activated Receptor-gamma (PPARg) (AID 2283007; active = hit-call score of the fitted dose curve at least 0.9, where 1 is the maximum). The procedure, abridged:
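Multiplexed reporter transcription units in HepG2, 24 h dosing, reporter transcripts quantified by fluorescent RT-PCR and capillary electrophoresis. Increase over DMSO scored.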

The target in experiment [9] is Nuclear receptor subfamily 1 group I member 2 (Homo sapiens) (UniProt O75469). In words: ATG_PXR_TRANS: Attagene TRANS-FACTORIAL HepG2 Assay for human Pregnane X Receptor (PXR) (AID 2283008; active = hit-call score of the fitted dose curve at least 0.9, where 1 is the maximum). The procedure, abridged:
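Read-out is fluorescence of labelled reporter cDNA fragments separated by capillary electrophoresis after RT-PCR and HpaI digestion. Source: HepG2 cells carrying PXR-GAL4/UAS reporter constructs, treated 24 h; activity fitted upward relative to DMSO.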

Experiment [10] addresses human Peroxisome Proliferator-activated Receptor delta (PPARd), PPARD (gene 5467) (UniProt Q03181). Briefly: ATG_PPARd_TRANS: Attagene TRANS-FACTORIAL HepG2 Assay for human Peroxisome Proliferator-activated Receptor delta (PPARd) (AID 2283002; active = hit-call score of the fitted dose curve at least 0.9, where 1 is the maximum). The procedure, abridged:
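Cell-based TRANS reporter: HepG2, transient MRTU transfection, 24 h exposure. Readout = reporter mRNA (RT-PCR/CE, 6-FAM). Gain-of-signal fit vs DMSO control.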

Experiment [11] concerns the target Retinoic acid receptor alpha (Homo sapiens) (UniProt P10276). Briefly: ATG_RARa_TRANS: Attagene TRANS-FACTORIAL HepG2 Assay for human Retinoic Acid Receptor alpha (RARa) (AID 2283005; active = hit-call score of the fitted dose curve at least 0.9, where 1 is the maximum). The procedure, abridged: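 Reporter transcripts, measured by RT-PCR with fluorescent labeling and capillary electrophoresis after 24 h dosing, reflect activity of an exogenous human RARa–GAL4 fusion in transiently transfected HepG2. Fitted for increase relative to DMSO.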

Experiment [12] concerns the target human Retinoic Acid Receptor gamma (RARg), RARG (gene 5916) (UniProt P13631). In words: ATG_RARg_TRANS: Attagene TRANS-FACTORIAL HepG2 Assay for human Retinoic Acid Receptor gamma (RARg) (AID 2283009; active = hit-call score of the fitted dose curve at least 0.9, where 1 is the maximum;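 as to AC50: AC50 is for reporter induction above DMSO meaning RARg activation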). The procedure, abridged: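 HepG2, RARg-GAL4 TRANS system, 24 h exposure; reporter mRNA by RT-PCR + CE fluorescence; increase over DMSO.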
Experiment [13] concerns the target human RAR-related Orphan Receptor beta (RORb), RORB (gene 6096) (UniProt Q92753). Briefly: ATG_RORb_TRANS: Attagene TRANS-FACTORIAL HepG2 Assay for human RAR-related Orphan Receptor beta (RORb) (AID 2283010; active = hit-call score of the fitted dose curve at least 0.9, where 1 is the maximum). The gist of the method: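 In this TRANS-format test, human HepG2 cells express chimeric NR-Gal4 fusion proteins driving GAL4-UAS reporters. After 24 h dosing, reporter transcripts are measured by fluorescent RT-PCR/capillary electrophoresis, with DMSO as negative control.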

Experiment [14] has as its target human Retinoic Acid Receptor beta (RARb), RARB (gene 5915) (UniProt P10826). Briefly: ATG_RARb_TRANS: Attagene TRANS-FACTORIAL HepG2 Assay for human Retinoic Acid Receptor beta (AID 2283004; active = hit-call score of the fitted dose curve at least 0.9, where 1 is the maximum). The procedure, abridged:
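HepG2 cells were transiently transfected with GAL4-UAS reporter units that report activity of exogenous chimeric NR-Gal4 proteins, then exposed to compound for 24 h. Reporter mRNA was quantified by RT-PCR with capillary electrophoresis fluorescence, as gain of signal over DMSO.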

Experiment [15] in a line: BSK_3C_TissueFactor: BioMAP Diversity Plus: 3C Assay for Tissue Factor Biomarker Activity (AID 2282997). The following applies: BioMAP 3C HUVEC, tissue factor biomarker readout; actives raise or lower the signal. The procedure, abridged: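 HUVEC were treated 24 h, then surface tissue factor measured by ELISA and fitted bidirectionally against DMSO. Parallel SRB total-protein staining assessed overt cytotoxicity at the same time point.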

A short description of experiment [16]: BSK_3C_uPAR: BioMAP Diversity Plus: 3C Assay for Urokinase-type plasminogen activator receptor (uPAR) Biomarker Activity (AID 2282998). The following applies: BioMAP 3C HUVEC, uPAR biomarker ELISA; actives raise or lower the signal. The procedure, abridged:
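Readout: ELISA for surface uPAR. System: human umbilical vein endothelial primary cells, 24 h after chemical exposure. Analysis: bidirectional fit, DMSO baseline.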
(In an ELISA, binding on a coated surface is turned into a signal by an enzyme label.)

Experiment [17] in a line: BSK_4H_Eotaxin3: BioMAP Diversity Plus: 4H Assay for Eotaxin 3 Biomarker Activity (AID 2283000).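 Also: CCL26 protein level quantified by ELISA in parallel with SRB cytotoxicity check.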 The following applies: primary human endothelial cells (HUVEC); actives raise or lower the signal. The gist of the method: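 Eotaxin-3 (CCL26) levels were measured by ELISA in HUVEC primary cultures 24 h post-dosing. Gain or loss of signal was fitted in both directions, with DMSO serving as baseline and negative control.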

Read-out in experiment [18]: Intercellular Adhesion Molecule 1 (ICAM1), ICAM1 (gene 3383)
Briefly: BSK_3C_ICAM1: BioMAP Diversity Plus: 3C Assay for Intercellular Adhesion Molecule 1 (ICAM1) Biomarker Activity (AID 2283003). The following applies: primary human endothelial cells (HUVEC); actives raise or lower the signal. The gist of the method:
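Human vascular endothelial primary cells, 3C conditions, 24 h treatment. ICAM-1 by ELISA.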

Experiment [19] can be described thus: BSK_3C_Proliferation: Cell Proliferation Assessment in the BioMAP Diversity Plus: 3C Assay (AID 2283006). The following applies: primary human endothelial cells (HUVEC). The gist of the method:
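Proliferation of human vascular endothelial primary cells after 48 h dosing, quantified as SRB-stained protein at 560 nm relative to DMSO.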

What is called AC50 is the midpoint of the concentration-response curve, whichever way the signal moves.

Chain of Peroxisome proliferator-activated receptor gamma (Homo sapiens) (P37231 whole entry, looked up): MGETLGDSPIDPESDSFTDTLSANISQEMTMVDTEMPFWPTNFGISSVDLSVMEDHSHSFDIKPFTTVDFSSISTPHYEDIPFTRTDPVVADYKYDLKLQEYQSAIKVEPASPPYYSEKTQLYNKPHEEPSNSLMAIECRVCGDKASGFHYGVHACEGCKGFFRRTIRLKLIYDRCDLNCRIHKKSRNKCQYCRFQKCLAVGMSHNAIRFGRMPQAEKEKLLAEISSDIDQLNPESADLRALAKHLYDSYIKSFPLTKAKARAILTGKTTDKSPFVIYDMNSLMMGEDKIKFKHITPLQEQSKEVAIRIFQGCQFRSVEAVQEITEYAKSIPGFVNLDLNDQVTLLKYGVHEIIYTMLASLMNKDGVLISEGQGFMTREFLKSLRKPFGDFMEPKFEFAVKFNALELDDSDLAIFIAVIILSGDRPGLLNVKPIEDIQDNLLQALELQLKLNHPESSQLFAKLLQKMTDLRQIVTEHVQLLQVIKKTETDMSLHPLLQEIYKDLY
Chain of human Peroxisome Proliferator-activated Receptor delta (PPARd), PPARD (gene 5467) (Q03181 whole entry, looked up): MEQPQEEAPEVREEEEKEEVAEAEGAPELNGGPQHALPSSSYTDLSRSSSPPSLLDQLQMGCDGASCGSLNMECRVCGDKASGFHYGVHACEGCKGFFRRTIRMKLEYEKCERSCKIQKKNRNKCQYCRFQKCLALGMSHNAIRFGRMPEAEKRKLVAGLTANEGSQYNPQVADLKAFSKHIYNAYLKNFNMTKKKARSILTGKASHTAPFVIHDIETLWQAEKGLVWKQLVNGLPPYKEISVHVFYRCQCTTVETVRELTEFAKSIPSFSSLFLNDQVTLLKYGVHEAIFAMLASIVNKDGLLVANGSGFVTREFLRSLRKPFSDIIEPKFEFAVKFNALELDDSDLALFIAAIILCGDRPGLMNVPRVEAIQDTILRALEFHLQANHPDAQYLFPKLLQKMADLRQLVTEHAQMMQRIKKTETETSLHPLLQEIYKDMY
Chain of Cellular tumor antigen p53 (Homo sapiens) (P04637 whole entry, looked up): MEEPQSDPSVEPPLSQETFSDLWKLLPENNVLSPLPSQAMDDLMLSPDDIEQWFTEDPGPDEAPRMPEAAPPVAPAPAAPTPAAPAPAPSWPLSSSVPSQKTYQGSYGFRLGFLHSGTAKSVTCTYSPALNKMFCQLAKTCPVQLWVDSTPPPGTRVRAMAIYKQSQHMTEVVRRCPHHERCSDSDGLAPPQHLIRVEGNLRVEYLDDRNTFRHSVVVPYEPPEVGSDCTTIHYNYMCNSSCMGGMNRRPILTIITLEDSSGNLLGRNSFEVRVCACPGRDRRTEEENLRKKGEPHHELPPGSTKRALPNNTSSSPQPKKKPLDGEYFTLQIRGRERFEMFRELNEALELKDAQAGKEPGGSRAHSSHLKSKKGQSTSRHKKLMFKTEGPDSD
Chain of human RAR-related Orphan Receptor beta (RORb), RORB (gene 6096) (Q92753 whole entry, looked up, the tested form may be a part): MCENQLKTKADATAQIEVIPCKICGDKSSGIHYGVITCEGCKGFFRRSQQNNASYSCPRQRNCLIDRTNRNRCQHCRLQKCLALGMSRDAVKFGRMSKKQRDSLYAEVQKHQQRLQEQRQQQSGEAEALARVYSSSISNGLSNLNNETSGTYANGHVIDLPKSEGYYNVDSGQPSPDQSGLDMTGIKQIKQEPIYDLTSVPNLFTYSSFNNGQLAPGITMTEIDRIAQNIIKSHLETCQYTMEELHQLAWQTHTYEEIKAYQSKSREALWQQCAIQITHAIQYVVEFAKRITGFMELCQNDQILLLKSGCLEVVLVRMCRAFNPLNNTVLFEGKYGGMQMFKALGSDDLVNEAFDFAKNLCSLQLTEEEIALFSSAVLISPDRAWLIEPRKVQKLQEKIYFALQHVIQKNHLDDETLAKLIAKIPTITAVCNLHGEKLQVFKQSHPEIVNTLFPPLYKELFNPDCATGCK
Chain of Nuclear receptor subfamily 1 group I member 2 (Homo sapiens) (O75469 whole entry, looked up, the tested form may be a part): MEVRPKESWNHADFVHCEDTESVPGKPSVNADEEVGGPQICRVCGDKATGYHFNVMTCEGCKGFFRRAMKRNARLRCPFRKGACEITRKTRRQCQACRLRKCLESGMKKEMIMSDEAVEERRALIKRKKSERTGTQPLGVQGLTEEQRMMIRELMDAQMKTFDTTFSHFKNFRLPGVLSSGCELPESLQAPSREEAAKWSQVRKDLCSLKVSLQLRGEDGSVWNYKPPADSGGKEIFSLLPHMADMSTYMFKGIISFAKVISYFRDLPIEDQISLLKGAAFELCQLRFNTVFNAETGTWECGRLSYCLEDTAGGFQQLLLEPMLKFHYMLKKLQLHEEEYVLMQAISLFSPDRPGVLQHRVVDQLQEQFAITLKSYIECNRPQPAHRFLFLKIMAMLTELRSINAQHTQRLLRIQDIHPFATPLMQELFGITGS
Chain of human Peroxisome Proliferator-activated Receptor alpha (PPARa), PPARA (gene 5465) (Q07869 whole entry, looked up, the tested form may be a part): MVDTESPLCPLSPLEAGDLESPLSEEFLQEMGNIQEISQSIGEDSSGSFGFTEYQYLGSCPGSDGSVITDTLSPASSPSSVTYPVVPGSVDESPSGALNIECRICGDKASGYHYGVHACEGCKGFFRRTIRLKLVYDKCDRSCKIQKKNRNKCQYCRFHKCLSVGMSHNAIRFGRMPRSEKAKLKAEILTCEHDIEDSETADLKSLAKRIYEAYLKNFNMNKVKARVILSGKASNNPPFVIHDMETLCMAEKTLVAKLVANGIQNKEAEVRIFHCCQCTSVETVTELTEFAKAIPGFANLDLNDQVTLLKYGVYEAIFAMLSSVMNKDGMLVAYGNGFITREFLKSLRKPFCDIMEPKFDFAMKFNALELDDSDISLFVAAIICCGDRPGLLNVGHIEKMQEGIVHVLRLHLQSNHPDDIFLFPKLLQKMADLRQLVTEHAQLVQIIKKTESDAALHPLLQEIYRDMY
Chain of Myc proto-oncogene protein (Homo sapiens) (P01106 whole entry, looked up): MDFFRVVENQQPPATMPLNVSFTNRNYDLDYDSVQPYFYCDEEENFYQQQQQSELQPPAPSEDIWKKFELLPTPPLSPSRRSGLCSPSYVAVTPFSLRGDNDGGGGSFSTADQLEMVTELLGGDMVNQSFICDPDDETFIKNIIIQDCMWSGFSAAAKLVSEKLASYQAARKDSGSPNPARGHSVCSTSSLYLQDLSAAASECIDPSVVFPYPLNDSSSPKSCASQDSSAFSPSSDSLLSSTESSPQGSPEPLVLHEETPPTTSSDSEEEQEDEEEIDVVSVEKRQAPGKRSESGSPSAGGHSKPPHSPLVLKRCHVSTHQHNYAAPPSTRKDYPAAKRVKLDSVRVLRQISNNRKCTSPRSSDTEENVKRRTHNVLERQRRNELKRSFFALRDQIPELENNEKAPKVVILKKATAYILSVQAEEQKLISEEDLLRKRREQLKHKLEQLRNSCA
Chain of Retinoic acid receptor alpha (Homo sapiens) (P10276 whole entry, looked up, the tested form may be a part): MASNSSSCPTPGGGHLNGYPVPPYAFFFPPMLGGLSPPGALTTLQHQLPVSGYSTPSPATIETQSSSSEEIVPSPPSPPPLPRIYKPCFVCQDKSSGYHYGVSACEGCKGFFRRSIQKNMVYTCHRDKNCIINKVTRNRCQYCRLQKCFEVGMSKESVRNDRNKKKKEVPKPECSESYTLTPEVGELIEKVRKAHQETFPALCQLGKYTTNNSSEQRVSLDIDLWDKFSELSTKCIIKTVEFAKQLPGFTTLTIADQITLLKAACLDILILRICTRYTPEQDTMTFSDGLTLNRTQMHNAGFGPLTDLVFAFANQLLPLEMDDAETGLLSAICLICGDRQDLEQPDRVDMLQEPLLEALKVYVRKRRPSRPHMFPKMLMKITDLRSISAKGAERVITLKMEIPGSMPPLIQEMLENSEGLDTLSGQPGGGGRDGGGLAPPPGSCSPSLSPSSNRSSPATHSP
Chain of human Retinoic Acid Receptor beta (RARb), RARB (gene 5915) (P10826 whole entry, looked up, the tested form may be a part): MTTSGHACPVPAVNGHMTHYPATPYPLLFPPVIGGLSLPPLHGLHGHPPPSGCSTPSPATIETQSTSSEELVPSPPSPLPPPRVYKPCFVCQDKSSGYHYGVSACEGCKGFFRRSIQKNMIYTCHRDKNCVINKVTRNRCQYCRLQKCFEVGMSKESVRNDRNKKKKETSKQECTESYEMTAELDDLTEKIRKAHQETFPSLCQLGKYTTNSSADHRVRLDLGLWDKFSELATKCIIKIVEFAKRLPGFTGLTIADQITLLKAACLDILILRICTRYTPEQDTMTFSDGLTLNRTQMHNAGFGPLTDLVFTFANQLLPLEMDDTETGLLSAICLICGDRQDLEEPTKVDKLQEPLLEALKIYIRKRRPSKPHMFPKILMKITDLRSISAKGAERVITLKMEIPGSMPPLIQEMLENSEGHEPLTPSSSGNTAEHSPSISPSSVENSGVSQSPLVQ
Chain of human Retinoic Acid Receptor gamma (RARg), RARG (gene 5916) (P13631 whole entry, looked up, the tested form may be a part): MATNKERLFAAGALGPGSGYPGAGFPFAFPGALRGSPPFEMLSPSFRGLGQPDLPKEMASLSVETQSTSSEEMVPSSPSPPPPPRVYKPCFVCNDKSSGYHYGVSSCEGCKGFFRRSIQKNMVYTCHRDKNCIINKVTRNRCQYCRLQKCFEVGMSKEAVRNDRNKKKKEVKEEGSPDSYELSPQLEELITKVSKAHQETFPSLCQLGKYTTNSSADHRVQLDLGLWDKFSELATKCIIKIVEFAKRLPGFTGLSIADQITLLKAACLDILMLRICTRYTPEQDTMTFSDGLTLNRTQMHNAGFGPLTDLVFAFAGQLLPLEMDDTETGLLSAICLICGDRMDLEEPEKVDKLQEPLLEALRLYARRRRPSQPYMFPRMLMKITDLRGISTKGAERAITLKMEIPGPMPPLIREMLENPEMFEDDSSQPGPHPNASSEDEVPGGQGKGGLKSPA

Take `C=CC(=O)OCC(CO)(COCC(COC(=O)C=C)(COC(=O)C=C)COC(=O)C=C)COC(=O)C=C`: the result in experiment [1], in experiment [2], in [4], in experiment [7], in experiment [8] and in [9] was inactive. Further, the results for the AC50 in experiment [3], in experiment [5] and in [6] were 0.817 µM (active), 2.89 µM (active) and 2.86 µM (active), respectively.
With `CCCCCCCCCCCC[N+](C)(C)CCCCCCCCCCCC`, the call in [1], in experiment [3], in [7], in [10], in [11] and in experiment [8] was inactive. The compound was called inactive in [9] and in experiment [13]. Also, the concentration at half-maximal activity (AC50) in experiment [2] is 100 µM (active); in [4], 10.4 µM (active); in experiment [5] it was 5.23 µM (active); in experiment [6] it was 10.4 µM (active); in experiment [12] it was 27.3 µM (active).
As for `CCc1cccc(CC)c1NC(=O)C(=O)O`, the result in experiment [1], in [2], in experiment [3], in experiment [4], in [5] and in experiment [6] was inactive. Moreover, the call in experiment [7], in experiment [10] and in [9] was inactive.
For the compound `CCCCCCOC(=O)c1ccc(O)cc1`, the AC50 is 55 µM (active) in [1]; 60.9 µM (active) in [2]; 62.5 µM (active) in experiment [3]; 57 µM (active) in experiment [5]; 52.2 µM (active) in experiment [6]; 63.7 µM (active) in experiment [7]. The AC50 in experiment [8] is 23.2 µM (active); in experiment [9], 25.6 µM (active). Further, the compound was classed as inactive in [4], in experiment [10] and in experiment [12].
Turning to `COC(O)c1ccccc1` (stereo unspecified), the compound was called inactive in experiment [1], in [2], in experiment [3], in experiment [4], in experiment [5] and in [6]. For the same compound, the compound was called inactive in experiment [7], in [10], in [14], in experiment [11], in experiment [8] and in experiment [9]. Further, in experiment [13], the compound was called inactive.
On to `CC1CCC(C(=O)O)CC1` (stereo unspecified), for which the result in [1], in experiment [2], in [3], in experiment [4], in experiment [5] and in experiment [6] was inactive. Besides, the outcome in experiment [10], in experiment [11] and in [8] was inactive.
`CCC(C)c1ccccc1O` (stereo unspecified): the compound was classed as inactive in [1], in experiment [2], in [3], in experiment [4], in experiment [5] and in experiment [15]. Also, the result in experiment [16], in experiment [17], in experiment [18], in experiment [19], in experiment [8] and in experiment [13] was inactive. The AC50 in experiment [4] was 74.7 µM (active); in experiment [9], 45.7 µM (active) and 24.8 µM (active).
With `C=C(c1ccc(C(=O)O)cc1)c1cc2c(cc1C)C(C)(C)CCC2(C)C`, the compound was classed as inactive in experiment [1], in [2], in experiment [3], in experiment [5], in [10] and in [9]. For the same compound, the AC50 in experiment [2] is 26 µM (active); in experiment [3], 11.1 µM (active); in experiment [5], 11.1 µM (active); in experiment [7] it was 33.6 µM (active); in experiment [8], 11.1 µM (active) and 14.2 µM (active).
As for `CCCCCCCCC1CCC(=O)O1` (stereo unspecified), the compound was classed as inactive in experiment [1], in [2], in [3], in experiment [4], in experiment [5] and in experiment [6]. For the same compound, the outcome in experiment [7], in experiment [10], in experiment [8], in [9] and in experiment [13] was inactive.
`C[C@]12CC[C@@H]3c4ccc(O)cc4CC[C@H]3[C@@H]1C[C@@H](O)[C@@H]2O`: the outcome in experiment [1], in experiment [2], in [3], in experiment [4], in experiment [5] and in experiment [6] was inactive. For the same compound, the result in experiment [15], in [16], in experiment [17], in experiment [10], in experiment [18] and in [14] was inactive. In addition, the call in experiment [11], in experiment [19], in experiment [8] and in experiment [9] was inactive.
